Test results taken from PubChem BioAssay (EPA / NIEHS).
Where “and” joins values, the source holds several entries; their conditions need not be identical. Identical values can stand only once. Some structures have more than one record in an assay (separate samples or runs), and their calls can disagree. Calls of active or inactive are those of the source. The calls were made as follows: active = hit-call score of the fitted dose curve at least 0.9, where 1 is the maximum; inactive = score below 0.9.

These molecules were tested on Urokinase-type plasminogen activator receptor (uPAR), PLAUR (gene 5329) (assay: BSK_4H_uPAR: BioMAP Diversity Plus: 4H Assay for Urokinase-type plasminogen activator receptor (uPAR) Biomarker Activity (AID 2283030)). Conditions: primary human endothelial cells (HUVEC); actives raise or lower the signal.
Description: BSK_4H is a cell-based, multiplexed-readout assay that uses umbilical vein endothelium, a human vascular primary cell, with measurements taken at 24 hours after chemical dosing in a 96-well plate.BSK_4HAR is an assay component measured in the BSK_4H assay. It measures uPAR antibody related to regulation of gene expression using ELISA technology.Data from the assay component BSK_4HAR was analyzed into 1 assay endpoint. This assay endpoint, BSK_4HAR, was analyzed with bidirectional fitting relative to DMSO as the negative control and baseline of activity. Using a type of binding reporter, gain or loss-of-signal activity can be used to understand changes in the signaling as they relate to the gene PLAUR. Furthermore, this assay endpoint can be referred to as a primary readout, because this assay has produced multiple assay endpoints where this one serves a signaling function. To generalize the intended target to other relatable targets, this assay endpoint is annotated to the cytokine intended target family, where the subfamily is plasmogen activator.
The levels of cell surface (or secreted, indicated by the prefix "s") biomarker endpoints were measured by ELISA. Overt cytotoxicity to cells in confluent adherent cultures (all systems other than the BT system) was assessed by measuring total protein levels using sulforhodamine B (SRB) staining in parallel cultures at the time of biomarker measurements, indicated as SRB endpoints. For proliferation assays for adherent cell types, individual cell types are cultured at sub-confluence and relative cell numbers quantified by SRB staining at time points optimized for each system (48 h: 3C and CASM3C systems; 72 h: BT and HDF3CGF systems; 96 h: SAg system). SRB was performed by staining cells with 0.1% SRB after fixation with 10% TCA and reading wells at 560 nm.Viability and proliferation of PBMC (T cells) was quantified by Alamar Blue reduction for the SAg and BT systems. For PBMC viability (referred to as PBMC Cytotoxicity within the assay endpoint names), cells were plated (75,000/well in a 96-well plate) and then chemical samples added for 1 h before addition of activators, SEB and TSST-1 (20 ng/mL final concentration each). Cells were incubated for 90 h. Then, Alamar Blue (20 uL/well) (Invitrogen, Cat DAL1100) was added for 6 h, and the plates were read with a fluorescence microplate reader at 546/580 nm (excitation/emission). For PBMC proliferation, cells were plated and activated as above but incubated for only 16 h prior to addition of Alamar Blue. Plates were read after 6 h.

Structure (SMILES)	outcome	AC50
CCO[Si](CCCN=C=O)(OCC)OCC	inactive	
CC1OC1C1CCC2(C)OC2C1 (stereo not drawn)		0.0907 µM (active)
CC(C)(c1cc(Br)c(OCCO)c(Br)c1)c1cc(Br)c(OCCO)c(Br)c1		11.7 µM (active)
c1ccc2c(c1)ccc1ncccc12		20 µM (active)
C=CC(=O)OCC(Br)CBr (stereo not drawn)		32.4 µM (active)
N#[N+]c1ccc2c(S(=O)(=O)[O-])cccc2c1O	inactive	
C=CCOc1c(Br)cc(Br)cc1Br		31 µM (active)
CCCCC(CC)COC(=O)c1ccccc1O (stereo not drawn)	inactive	
CCCCC(CC)COCC1CO1 (stereo not drawn)	inactive	
C#CC1(O)CC[C@H]2[C@@H]3CCC4=CCCC[C@@H]4[C@H]3CC[C@@]21C (stereo partly drawn)		20 µM (active)
CCCCC/C=C\C/C=C\CCCCCCCC(=O)OC	inactive	
O=C(Cl)c1cc(C(=O)Cl)cc(C(=O)Cl)c1		20 µM (active)
CCOC(=O)c1ccccc1C(=C1C=C(Br)C(=O)C(Br)=C1)c1cc(Br)c(O)c(Br)c1		15.6 µM (active) and 15.8 µM (active)
CCO[Si](C)(OCC)OCC	inactive	
c1ccc2c(c1)ccc1cc3c(ccc4ccccc43)cc12	inactive	0.267 µM (active)
O=c1c2ccccc2oc2ccccc12	inactive	
S=C(NC1CCCCC1)NC1CCCCC1	inactive	
CCCCCCCCc1ccc(Nc2ccc(CCCCCCCC)cc2)cc1	inactive	

Structure (SMILES)	outcome	AC50
O=C(Nc1ccccc1SSc1ccccc1NC(=O)c1ccccc1)c1ccccc1	inactive	
O=C1CCCN1CCO	inactive	
CCCCNc1ccc(NCCCC)c2c1C(=O)c1ccccc1C2=O	inactive	
COc1ccc2nc(N)sc2c1	inactive	
O=Nc1ccc(O)cc1	inactive	
O=C(c1ccc(O)cc1)c1ccc(O)cc1O	inactive	9.72 µM (active)
C=CC=CC=CCCCCC	inactive	
C=C[Si](OC(C)=O)(OC(C)=O)OC(C)=O	inactive	
COCc1c(C(C)C)nc(C(C)C)c(/C=C/[C@@H](O)C[C@@H](O)CC(=O)O)c1-c1ccc(F)cc1		0.456 µM (active)
CO[Si](OC)(OC)c1ccccc1	inactive	
CN1C(=O)N(C)C(O)C1O (stereo not drawn)	inactive	
Nc1ccc(N)c(Cl)c1	inactive	
CCOc1nc(F)cc2nc(S(=O)(=O)Nc3c(Cl)cccc3C(=O)OC)nn12	inactive	
C=CCOCC(O)CCl (stereo not drawn)	inactive	
CC(C)C(=O)C(C)C	inactive	
C/C=C\C/C=C/CCCCCCCCOC(C)=O	inactive	
c1ccc(-c2ccccn2)nc1	inactive	
CCCCCCCCCCCCCCCC[N+](C)(C)CC	inactive	
